From PubChem BioAssay AID1486 (The Scripps Research Institute Molecular Screening Center, 2009) come the findings set out here.

In all, about 220,000 compounds went through this assay and about 2,400 (1.1%) were called active.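 How the source made its calls: active means inhibition above a per-campaign cutoff, the mean inhibition of all tested compounds plus 3 SD (cut at about 27% in these data); inactive means the rest.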 For the sample, actives were picked, then their nearest neighbours and some compounds at random.

The assay can be described thus: parental Ba/F3 cell viability inhibition, counter-screen for JAK2V617F inhibitor project, murine pro-B, CellTiter-Glo luminescence (AID 1486).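 Further: 0% = DMSO wells and 100% = JAK Inhibitor I control wells.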 As to conditions: CellTiter-Glo ATP luminescence, at 5.6 µM, active compounds read high. Background: The purpose of a counterscreen is to sort out artefacts and off-target activity.
What is called inhibition is the change of the read-out against control, counted positive when it falls. Turning to `COc1ccc(C(=O)NC(=S)Nc2ccc(N3CCCC3)cc2)cc1OC`, the inhibition was 3.89% (inactive).
With `NS(=O)(=O)c1ccc(NC(=S)NC(=O)c2cccc(Br)c2)cc1` the figure was 7.4% (inactive); with `Cc1ncoc1C(=O)N1CCCC(C(=O)c2ccc3c4c(cccc24)CC3)C1` (configuration not stated), 5.56% (inactive); with `COCCCNC(=O)/C=C/c1ccc(OCc2c(F)cccc2Cl)cc1`, 2.28% (inactive).
With `CCOc1ccccc1Oc1cn[nH]c1-c1ccc(OC)cc1O` the figure was 94.7% (active); with `COc1ccc(CCNC(=O)CC2SC(=Nc3cc(C)cc(C)c3)NC2=O)cc1OC` (configuration not stated), 2.92% (inactive); with `CCN(CC)CCCN=Cc1c(O)n(-c2ccc(C)cc2)c(=O)c2ccccc12`, 1.41% (inactive).
`CCCOC(=O)c1[nH]c2c(c1C)C(=O)CC(c1cc(OC)c(OC)c(OC)c1)C2` (configuration not stated): the inhibition is 41.3% (active).
As for `COC(=O)C(C)NC(=O)COc1ccc2ccccc2c1` (configuration not stated), the inhibition was 1.41% (inactive).
Then `CCOC(=O)c1ccc(NC(=O)CSc2ncccn2)cc1`, with 0.67% (inactive).
As to `COC(=O)C1NN=C(C(=O)c2ccc(Br)cc2)C1c1cccc(Br)c1` (configuration not stated), the inhibition was 5.65% (inactive).
As to `CCOc1ccc(OCc2cccc(C(=O)N(CC)CC)c2)cc1`, the inhibition is 1.21% (inactive).
With `CCN(CC)C(=O)CSC(Nc1cccc(F)c1)=C(C#N)C#N`, the inhibition was -0.34% (inactive).
With `COc1cc2c(cc1OC)CN(C(=O)c1ccc(S(=O)(=O)N3CCCCCC3)cc1)CC2` the figure was 10% (inactive).
Then `CN(NC(=O)c1ccccc1)c1nc2ccccc2nc1C(F)(F)F`, with 5.67% (inactive).
With `O=C(Nc1ccccc1Cl)/C(Cl)=C(\Cl)S(=O)c1ccccc1` (configuration not stated) the figure was 104% (active).
Take `O=C1NC(c2ccc(-c3ccccc3[N+](=O)[O-])o2)C(C(=O)c2ccc(Cl)cc2)C(O)(C(F)(F)F)N1` (configuration not stated): the inhibition is 6.99% (inactive).
With `O=C(CSc1nnc(-c2c[nH]c3ccccc23)n1-c1ccc(F)cc1)NCc1ccco1` the figure was 93.5% (active); with `COc1ccccc1C(=O)Nc1nc2nc(-c3ccccc3)cc(=O)n2[nH]1`, 2.81% (inactive).
With `COc1ccc(C(=O)CN(C(=O)c2ccc(Cl)cc2)N2C(=O)c3ccccc3C2=O)cc1` the figure was -0.72% (inactive); with `O=c1[nH]c2cccnc2n(CCNc2ncc(C(F)(F)F)cc2Cl)c1=O`, 3.7% (inactive).
Turning to `O=C(CSc1nnc(-c2cccs2)n1-c1ccccc1)NCc1ccco1`, the inhibition was 1.12% (inactive).
Regarding `COc1ccc(F)cc1S(=O)(=O)Nc1ccc2c(c1)OCO2`, the inhibition is 3.23% (inactive).
Consider `O=c1[nH]cnc2c1c(-c1ccccc1)cn2-c1ccc(F)cc1`, for which the inhibition was 5.71% (inactive).
With `COc1ccc(NS(=O)(=O)c2ccc(Oc3c(C#N)cccc3C#N)cc2)cc1` the figure was 42% (active); with `Cc1c(NC(=O)CSc2nnnn2-c2ccc(C(=O)O)cc2)c(=O)n(-c2ccccc2)n1C`, 9.83% (inactive).
In the case of `COC(=O)C1CCN(C(=O)c2cc(=O)[nH]c3ccccc23)CC1`, the inhibition was 5.12% (inactive).
